Compound activity deposited in PubChem by National Center for Advancing Translational Sciences (NCATS).
Most compounds without a hit are left out; they make up all but 11% or so of the library.
HTT ATP protect – qHTS Multiplex Assay to Identify Dual Action Probes in a Cell Model of Huntington: Cytoprotection (ATP); PC12 HTT-Q103 induced, cytoprotection, ATP luminescence, 40 h; Potency, µM (doses to about 56.4 µM), for the others: cytoprotection (ATP increase), most hits filed as activators; 230,000 compounds, 0.14% hits; AID 1471, 2008; active = well fitted curve in the direction sought with a large enough effect; inconclusive = small, poorly fitted or top-dose-only effect, or another doubt; inactive = no such curve, though single readings can be large; an effect the other way counts as inactive or inconclusive; note: potency is the fitted concentration of half-maximal effect; % of control where 0% means no effect; nearly all actives have a fitted effect of over 45% in size
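PC12 cells stably carrying ecdysone-inducible Htt exon 1 (Q103)–GFP were induced with 100 nM tebufenozide (final) alongside library compounds in a dose series. Cytoprotection was scored as retained ATP by ATPlite luminescence.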
PNC assembly inh – High Content Assay for Compounds that inhibit the Assembly of the Perinucleolar Compartment; PC3M PTB-GFP, PNC prevalence imaging, 16 h; active compounds read low; activity change (PNC), negative = inhibition, % at 10 µM; 140,000 compounds, 3.1% hits; AID 2417, 2010;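 active = readout at or below -70, meaning at least 70% loss of cells showing the perinucleolar compartment, a nuclear body marking cancer cells; inconclusive = readout between -30 and a set limit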;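 note: plate controls were DMSO wells for no effect and camptothecin positive control wells for full effect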
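Read-out is percentage of cells bearing a perinucleolar compartment, from automated 20x imaging of fixed, Hoechst-stained PC3M PTB-GFP cells. Cells were seeded 4 h, then exposed 16 h to compound (23 nl of library stock) in duplicate plates.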
HPGD block – qHTS Assay for Inhibitors of HPGD (15-Hydroxyprostaglandin Dehydrogenase). 15-hydroxyprostaglandin dehydrogenase [NAD(+)] (Homo sapiens), P15428. Potency, µM, for inactives: at the highest dose activity change, negative = inhibition, hits mostly inhibitors. purified HPGD, NADH fluorescence kinetic, PGE2 substrate. 150,000 compounds, 4.3% hits; note: potency is the fitted concentration of half-maximal effect; % is set by controls: 0 for no effect and ±100 for the full control effect
Target sequence (P15428 whole entry, looked up): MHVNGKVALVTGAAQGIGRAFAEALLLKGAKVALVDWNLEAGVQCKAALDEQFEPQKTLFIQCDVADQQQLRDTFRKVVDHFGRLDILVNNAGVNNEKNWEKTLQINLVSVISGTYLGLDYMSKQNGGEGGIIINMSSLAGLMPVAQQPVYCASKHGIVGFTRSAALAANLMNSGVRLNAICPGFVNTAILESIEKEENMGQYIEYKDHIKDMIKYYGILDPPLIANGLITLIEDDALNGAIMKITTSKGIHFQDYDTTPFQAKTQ
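NADH formation kinetics: reaction with 30 uM PGE2 and 1 mM NAD+ (final), 20 nM enzyme, Tris-HCl pH 8 with Tween 20, after 15 min compound preincubation at room temperature. Fluorescence change, last versus first of five reads.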
ALDH1A1 inh – qHTS Assay for Inhibitors of Aldehyde Dehydrogenase 1 (ALDH1A1). Aldehyde dehydrogenase 1A1 (Homo sapiens), P00352. Purified ALDH1A1, NADH fluorescence, propionaldehyde substrate. Potency, µM (top dose mostly 75.3 µM), without a hit: at the top dose activity, negative = inhibition, actives largely listed as inhibitors. 220,000 compounds, 7.3% hits. AID 1030, 2008;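 note: potency is the fitted concentration of half-maximal effect; plate controls were no enzyme wells and a reference inhibitor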
HTT aggregate – qHTS Multiplex Assay to Identify Dual Action Probes in a Cell Model of Huntington: Aggregate Formation (GFP); PC12 HttQ103-GFP aggregates, Acumen cytometry, 40 h; 220,000 compounds, 1.1% hits; Potency, µM (series often up to 46.1 µM), for the others: at the top dose activity change, negative = inhibition, usual class: inhibitors; AID 1688, 2009; active = well fitted curve in the direction sought with a large enough effect; inconclusive = small, poorly fitted or top-dose-only effect, or another doubt; inactive = no such curve, though single readings can be large; an effect the other way counts as inactive or inconclusive; note: potency is the fitted concentration of half-maximal effect; % is set by controls: 0 for no effect and ±100 for the full control effect; nearly all actives have a fitted effect of over 60% in size
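Quantitative HTS on tebufenozide-induced (100 nM) PC12 cells stably expressing polyQ103 Huntingtin exon 1–GFP. Reduction of bright GFP aggregates, detected by laser scanning cytometry after lysis, identified actives across the titration.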
RGS12 GoLoco inh – qHTS Assay for Inhibitors of RGS12 GoLoco Motif Activity (Red Fluorophore). Guanine nucleotide-binding protein G(i) subunit alpha-1 (Homo sapiens), P63096. Gai1:RGS12 GoLoco peptide FP, rhodamine, 10 min. Potency, µM (doses to about 61.6 µM), for inactives: at the highest dose activity, negative = inhibition, hits mostly inhibitors. 230,000 compounds, 0.44% hits; active = well fitted inhibition curve with a large enough effect, not every such curve was filed as active; inactive = no such curve, though single readings can be large or run the other way; note: potency is the fitted concentration of half-maximal effect; % is set by controls: 0 for no effect and ±100 for the full control effect; nearly all actives have a fitted effect of over 30% in size
* marks the source's active call; other numbers are inactive results; ? = inconclusive; / = no result shown; [ ] = another dose, or the depositor's remark. Unless noted, calls come from the whole dose curve; as a rule, active = well fitted inhibition curve with a large enough effect (not every such curve was filed as active); inconclusive = small, poorly fitted or top-dose-only effect, or another doubt; inactive = no such curve, though single readings can be large or run the other way.

SMILES	HTT ATP protect	PNC assembly inh	HPGD block	ALDH1A1 inh	HTT aggregate	RGS12 GoLoco inh
Cc1noc(C)c1CN1C(=O)NC(Cc2ccccc2)(Cc2ccccc2)C1=O	6.6%	-106.9*	-1.8%	-4.1%	25.6%	8.7%
Cc1ccc2[nH]c3c(c2c1)CN(C(=O)CN1c2ccc(F)cc2CCC1C)CC3 (stereo not given)	-19.6%	11.5	?	?	-25.2%	-1.7%
CN(C)c1ccc(NC(=O)c2ccc3nsnc3c2)cc1	-1.8%[10 µM]	27.2	-14.7%	?	-16.4%	12.6µM*
CCOC(=O)N=Nc1c(O)n(Cc2ccccc2)c2ccccc12	-11.4%	/	/	8.91µM*	15.3%	7.7%
CCCCn1c(SCC(=O)NCc2ccco2)nnc1-c1ccco1	-9.3%[10 µM]	29.8	-23.7%	20µM*	15.6%	9.8%
COc1ccc(S(=O)(=O)NCc2cccs2)cc1	?	36.8	-18.9%	10µM*	-21.0%	-6.4%
CC1CCN(C(=O)COC(=O)c2ccc3c(c2)OCO3)CC1	-25.8%	/	/	2.5%	-2.0%	-0.7%
O=C(/C=C/c1ccc(N2CCCCC2)c([N+](=O)[O-])c1)c1ccc(O)cc1	-4.7%[10 µM]	/	/	25.1µM*	17.8µM*	6.8%
N/C(=N\OC(=O)Nc1ccccc1)c1ncc(C(F)(F)F)cc1Cl	-18.1%	?	-11.5%	?	4.9%	11.1%
CCOC(=O)c1ccc(N2C(=O)CC(N(C)CCc3ccc(OC)c(OC)c3)C2=O)cc1 (stereo not given)	-7.3%	24.4	-2.5%	10µM*	5.6%	3.7%
Cc1nc(N)sc1-c1csc(Nc2ccccn2)n1	-4.2%	9.2	-8.3%	?	-6.9%	16.0%
Cc1cc(C(F)(F)F)nn1Cc1n[nH]c(=S)n1Cc1ccccc1	-9.1%[10 µM]	-100.0*	?	-12.4%	1.4%	0.7%
COc1nccnc1NS(=O)(=O)c1ccc(NC(=S)NC(=O)c2cccc(F)c2)cc1	5.0%[10 µM]	-10.0	-7.7%	?	7.3%	-1.9%
O=C(/C=C/c1ccncc1)c1ccc(NC(=O)c2ccccc2F)cc1	/	48.8	25.1µM*	?	?	12.2%
Cc1ccc(Cl)cc1NC1=C/C(=N\S(=O)(=O)c2cccs2)c2ccccc2C1=O	-95.8%[10 µM]	-3.4	-15.6%	?	1.58µM*	66.6%
CN(C(=S)Nc1ccccc1)c1ccccc1	/	47.8	-16.5%	1.4%	-0.7%	-2.4%
CC1CCN(c2ncnc3ccccc23)CC1	24.2%[10 µM]	243.1	-11.8%	6.1%	22.4µM*	7.6%
Nc1ccc(C(=O)c2cccs2)cn1	-15.3%[10 µM]	/	/	0.9%	-15.0%[9.22 µM]	12.1%
Cn1c(-c2ccc(Br)cc2)cnc1NCc1cccnc1	20.1%	35.3	-8.2%	10µM*	-7.6%	-7.2%
COc1ccc(C(=O)n2nc(C)cc2C)cc1OC	-6.6%	-25.9	-9.4%	3.2%	27.1%	-9.9%
Cn1c(=O)[nH]c(=O)c2c1nc(Sc1nc3ccccc3s1)n2Cc1ccccc1	-27.8%	-28.7	-3.8%	15.8µM*	-18.1%	-4.1%
CCCCN(Cc1ccccc1)C(=O)CCN1C(=O)C2C3C=CC(C3)C2C1=O (stereo not given)	-20.2%	/	/	2.24µM*	5.3%	-3.7%
COc1cccc(/C=N\NC(=O)c2sc(N)nc2C)c1OC	7.7%	?	-12.9%	5.4%	17.6%	1.6%
COc1ccccc1CN1CCC2(CC1)CCN(C(=O)c1ccco1)CC2	3.9%	/	-1.2%	?	/	7.9%
CCc1nc(NCc2ccc3c(c2)OCO3)c2oc3ccccc3c2n1	-7.9%	?	-11.5%	12.6µM*	?	9.3%
